Screens deposited in PubChem BioAssay by several laboratories.
Only some compounds are listed: those with a hit (about 3.6% of all), similar ones and a draw of the others.
NFkB transloc inh: inhibitors of IL-1B driven NFkB p65 nuclear import, primary screen, imaging, HUVEC, IL-1B stimulus, high-content imaging; AID 796, 2007; 0.43% of 94,000 active; HUVEC IL-1B NFkB p65 nuclear translocation imaging; inhibition, % at 2 µM;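 active means inhibition above about 30% together with a positive call from visual inspection of the well image, limit read from the data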;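 further: nuclear over cytoplasmic p65 intensity ratio measured by imaging; 0% = IL-1B stimulated DMSO wells and 100% = unstimulated DMSO wells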
ERb SRC1 inh: inhibitors of ERβ-SRC1 coactivator interaction, primary screen, biochemical, TR-FRET, ERβ LBD, SRC-1 peptide. TR-FRET ER-beta LBD / SRC1-Cy5 peptide binding; receptor agonist-loaded with 1 µM estradiol. 1.3% of 86,000 active. inhibition, % at 25.6 µM. Estrogen receptor beta (Homo sapiens), Q92731;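 active means compounds whose percent inhibition of the receptor-coactivator binding signal exceeds about 50% in the single-dose screen, limit read from the data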;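 further: 0% = receptor plus peptide wells without compound and 100% = peptide-only wells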
IL1B cytotox: cytotoxicity in IL-1B stimulated HUVEC, primary screen, cytotoxicity control for IL-1B NFkB translocation project, imaging, Hoechst nuclear count, IL-1B stimulus | HUVEC cell count loss | 0.41% of 94,000 active | AID 845, 2007 | cell count reduction, % at 2 µM;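 active means cell count reduction more than 3 SD above the screen-wide mean, cut at about 70% in these data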;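 further: normalized per plate to untreated control cells as the no-loss baseline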
NFkB transloc pot: enhancers of NFkB p65 translocation in HUVEC – imaging, IL-1B stimulus, high-content imaging, primary screen; HUVEC IL-1B NFkB p65 nuclear translocation imaging; activation, % at 2 µM; 0.3% of 94,000 active;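 active means activation above 40%, about the mean plus 3 SD, also judged a hit on visual image review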;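 further: percent activation is computed from the nuclear over cytoplasmic p65 intensity ratio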
ERa coact inh: ERα–SRC-1 coactivator interaction inhibitors, primary screen, biochemical, TR-FRET, ERα LBD, estradiol-bound | Estrogen receptor (Homo sapiens), P03372 | 1.7% of 86,000 active | AID 629, 2007 | TR-FRET ER-alpha LBD / SRC-1 peptide | inhibition, % at 25.6 µM; in the data active means inhibition above about 50%;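 further: 0% = receptor plus peptide control and 100% = peptide only without receptor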
Target sequence (P03372 whole entry, looked up, the tested form may be a part): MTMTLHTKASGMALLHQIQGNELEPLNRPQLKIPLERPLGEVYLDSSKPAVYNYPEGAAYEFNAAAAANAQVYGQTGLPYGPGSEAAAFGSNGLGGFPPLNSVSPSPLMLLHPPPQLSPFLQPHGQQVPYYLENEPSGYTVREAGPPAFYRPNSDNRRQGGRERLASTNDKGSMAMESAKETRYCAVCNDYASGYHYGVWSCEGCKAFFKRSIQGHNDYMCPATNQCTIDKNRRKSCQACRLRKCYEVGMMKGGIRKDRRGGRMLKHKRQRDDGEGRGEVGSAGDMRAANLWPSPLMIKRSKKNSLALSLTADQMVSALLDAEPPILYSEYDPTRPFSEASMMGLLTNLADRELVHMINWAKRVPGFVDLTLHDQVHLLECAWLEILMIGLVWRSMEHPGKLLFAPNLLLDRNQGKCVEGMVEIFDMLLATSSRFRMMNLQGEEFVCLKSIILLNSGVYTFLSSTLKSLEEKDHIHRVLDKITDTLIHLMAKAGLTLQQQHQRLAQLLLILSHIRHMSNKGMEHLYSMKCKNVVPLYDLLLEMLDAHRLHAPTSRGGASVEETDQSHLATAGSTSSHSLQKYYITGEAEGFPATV
ERa coact pot: enhancers of ERα–SRC-1 coactivator binding, primary screen, biochemical, TR-FRET, ERα LBD, low estradiol; Estrogen receptor (Homo sapiens), P03372; 1.3% of 86,000 active; AID 639, 2007; TR-FRET ERalpha-LBD/SRC-Cy5 coactivator binding, 2 h; 100 = basal binding, no effect; coactivator binding (% of control), % at 25.6 µM; in the data active means activity above about 200%;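 further: binding measured in presence of low estradiol as agonist stimulus; 0% = peptide alone without receptor and 100% = receptor with peptide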
Active calls of the source: *; . = no result given; [ ] = another dose, or the depositor's remark.

SMILES | NFkB transloc inh | ERb SRC1 inh | IL1B cytotox | NFkB transloc pot | ERa coact inh | ERa coact pot
COc1cc(OC)nc(NC(=O)C(C)C)n1 | -6 | -6 | -46 | 6 | 62* | 111
O=C1CN(C(=O)c2cccs2)c2ccccc2N1 | -3 | 14 | -12 | 3 | 2 | 966*[fluorescence artefact?]
Cn1c(-c2ccc3nc(N)sc3c2)nc2cc(N)ccc21 | -9 | 54*[fluorescence artefact?] | -4 | 9 | 64*[fluorescence artefact?] | 27
Cc1nc(SCC(=O)OCc2ccccc2)c(C#N)c(-c2ccccc2)c1C(=O)Nc1ccccc1 | 9 | . | 10 | -9 | . | .
CCN(CC(=O)NC1CCCCCC1)S(=O)(=O)c1ccccc1 | -8 | 5 | 55 | 8 | 6 | 109
CC1CCN(S(=O)(=O)c2ccc(NC(=O)Cc3cccs3)cc2)CC1 | -2 | 62* | -15 | 2 | 74* | 57
Cc1cc(NC(=O)CSc2nnc(-c3ccc4c(c3)OCCO4)o2)no1 | 0 | 0 | -11 | 0 | -19 | 327*[fluorescence artefact?]
COC(=O)C1C2C=CC3(CN(Cc4ccco4)C(=O)C13)O2 (stereo unspecified) | 0 | -6 | 14 | 0 | -14 | 85
COc1ccc(S(=O)(=O)O/N=C2\CCSc3ccc(C)cc32)cc1 | -20 | . | -9 | 20 | . | .
C=CCn1c(SCc2csc(C)n2)nc2sc3c(c2c1=O)CCCC3 | 13 | 6 | -12 | -13 | 72*[fluorescence artefact?] | 100
O=C(CC(c1ccccc1)c1ccccc1O)NCCN1CCOCC1 (stereo unspecified) | . | -6 | . | . | -3 | 90
Cc1ccc(S(=O)(=O)c2c(C)cc(C)nc2Cl)c(C)c1 | -2 | . | -6 | 2 | . | .
Brc1ccc2ncnc(Nc3ccc(N4CCOCC4)cc3)c2c1 | -23 | 82*[fluorescence artefact?] | -14 | 23 | 59*[fluorescence artefact?] | 32
C=CCn1cnc2c(c1=O)c1nc3ccccc3nc1n2/N=C/c1cccc(OC)c1OC | . | -1 | . | . | 85*[fluorescence artefact?] | 66
Cc1cc(C)c(S(=O)(=O)/N=C2\C=CC(=O)C(Cl)=C2)c(C)c1 | 31* | 61* | 23 | -31 | 70* | 82
CC(C)CC(=O)O/N=C1\C(=O)N(Cc2ccc(Cl)cc2)c2ccc([N+](=O)[O-])cc21 | -47 | . | 92* | 47* | . | .
CNC(=O)c1c(NC(=O)c2nc3ccccc3s2)sc2c1CCC2 | 1 | 53* | -9 | -1 | 72*[fluorescence artefact?] | 61
CCOC(=O)C1CCCN(C(=S)Nc2ccc(C)cc2C)C1 (stereo unspecified) | -3 | . | -2 | 3 | . | .
Cc1noc(C)c1C(=O)N1CCN(C(=O)c2sc3cc(Cl)ccc3c2Cl)CC1 | -2 | 69*[fluorescence artefact?] | 10 | 2 | -4 | 111
C=CCn1c(SCc2csc(C)n2)nc2sc3c(c2c1=O)CCCCC3 | -23 | 6 | -7 | 23 | -2 | 96
O=C(O)C1C2C=CC3(CN(Cc4ccco4)C(=O)C13)O2 (stereo unspecified) | . | -1 | . | . | 98*[fluorescence artefact?] | 111
Cc1c(C(=O)OC(C)C)nnn1-c1nonc1N | -9 | 2 | -19 | 9 | -6 | 111
CCOc1ccc(Cn2nnc(C(=O)Nc3cc(OC)cc(OC)c3)c2N)cc1 | -36 | 9 | 4 | 36 | 18 | 257*[fluorescence artefact?]
COc1ccc(-c2nnc(Nc3nc4c(OC)cccc4s3)o2)cc1 | -5 | 73*[fluorescence artefact?] | 21 | 5 | 77*[fluorescence artefact?] | 96
NC(=O)Cn1c(=O)n(Cc2ccco2)c(=O)c2c3c(sc21)CCCCC3 | -1 | 90*[fluorescence artefact?] | 10 | 1 | 91*[fluorescence artefact?] | 17
SMILES | NFkB transloc inh | ERb SRC1 inh | IL1B cytotox | NFkB transloc pot | ERa coact inh | ERa coact pot
Cc1sc(NC(=O)CSc2nnc(COc3ccc(Cl)cc3)n2C)c(C#N)c1C | -8 | 42 | -1 | 8 | 41 | 317*[fluorescence artefact?]
N=C1C(c2ccc(Br)cc2)=C(O)C2CCc3ccccc3N12 (stereo unspecified) | -19 | -8 | -24 | 19 | -1 | 103
Cc1ccc(S(=O)(=O)N(C)c2ccc(OCC(=O)OCc3c(C)noc3C)cc2)cc1 | 1 | -9 | 21 | -1 | -9 | 106
COc1ccc(NC2c3ncccc3C(=O)N2Cc2ccccc2)c(OC)c1 (stereo unspecified) | -16 | 14 | 90* | 16 | 0 | 87
CN1CCN(c2ccc(Cl)cc2NC(=O)c2nn(-c3ccccc3)c(=O)c3ccccc23)CC1 | -1 | 37 | 1 | 1 | 13 | 242*[fluorescence artefact?]
N#Cc1c(/N=C/c2ccco2)oc(-c2ccccc2)c1-c1ccccc1 | 5 | 6 | -26 | -5 | 3 | 69
O=C1c2ccccc2-c2onc3c(Oc4ccccc4)cc(O)c1c23 | -4 | 71*[fluorescence artefact?] | -17 | 4 | 74*[fluorescence artefact?] | 16
Cc1nn(-c2ccccc2)c(C)c1NC(=O)Cc1cccs1 | . | 53* | . | . | 59*[fluorescence artefact?] | 62
Cc1ccc2cc(CN(CC3CCCO3)S(=O)(=O)c3cccc4nsnc34)c(=O)[nH]c2c1 (stereo unspecified) | -6 | -5 | -28 | 6 | -6 | 131
O=C(NCc1ccccn1)C1CCN(Cc2cnn(-c3ccccc3)c2-n2cccc2)CC1 | -4 | -10 | 5 | 4 | -9 | 102
COc1cc(OC)cc(-c2nnc(Nc3nc4c(F)cccc4s3)o2)c1 | -11 | 33 | 12 | 11 | 34 | 436*[fluorescence artefact?]
CCn1c(SCC(=O)NCc2ccco2)nc2c1c(=O)n(C)c(=O)n2C | -18 | 12 | -7 | 18 | 2 | 101
O=C(Nc1ccc(Cc2ccncc2)cc1)C1CCC(N2C(=O)C3CC=CCC3C2=O)CC1 (stereo unspecified) | -25 | 53* | 0 | 25 | 55* | 64
O=C(OCc1ccccc1)/C(=C/c1ccc(Cl)cc1)NC(=O)c1ccccc1Cl | -40 | . | -69 | 40* | . | .
Cc1nc(=O)c(-c2ccccc2)c(C)n1CCCCCC(=O)O | 0 | -9 | 4 | 0 | 0 | 92
CCCOC(=O)c1sc2nc3c(cc2c1N)C(=O)CCC3 | 2 | 17 | 11 | -2 | 17 | 127
COC(=O)c1c(F)c(F)c(NCCO)c(F)c1F | . | -5 | . | . | -5 | 138
Cc1nc2ccc(-c3nc4cc(N)ccc4o3)cc2[nH]1 | -2 | 15 | -19 | 2 | 11 | 72
Cc1nn(C(=O)C(C)N2C(=O)c3ccccc3C2=O)c(C)c1Br (stereo unspecified) | 1 | 2 | 23 | -1 | -2 | 109
O=c1cc(CSc2nnnn2-c2ccccc2)[nH]c2[nH]n(-c3ccccc3)c(=O)c12 | -11 | 45 | -10 | 11 | 38 | 80
CC1(C)C(=O)C2(CCCCC2)C(=O)OC1c1ccc(O)cc1 (stereo unspecified) | -22 | -6 | -25 | 22 | -7 | 218*
